According to PubChem BioAssay AID1460 (National Center for Advancing Translational Sciences (NCATS), 2008):
The whole screen tested about 270,000 compounds, of which about 5,800 (2.1%) were called active. Not shown: some 16% with an inconclusive outcome. Calls come from the whole dose curve; as a rule, active = well fitted inhibition curve with a large enough effect; inconclusive = small, poorly fitted or top-dose-only effect; inactive = flat fitted curve, though single readings scatter. Many of the other results were omitted from the sample, so actives are more common in it than they were.

molecular target: Microtubule-associated protein tau (Homo sapiens) (UniProt P10636); test: qHTS for Inhibitors of Tau Fibril Formation, Thioflavin T Binding; conditions: recombinant tau K18 P301L (four-repeat tau fragment), heparin-induced fibrillization, ThT fluorescence; series mostly up to 57.4 µM; activity, negative = inhibition: at the top concentration; note: nearly all actives have a fitted effect of over 55% in size
Sequence (P10636 561-689 P618L limits assumed): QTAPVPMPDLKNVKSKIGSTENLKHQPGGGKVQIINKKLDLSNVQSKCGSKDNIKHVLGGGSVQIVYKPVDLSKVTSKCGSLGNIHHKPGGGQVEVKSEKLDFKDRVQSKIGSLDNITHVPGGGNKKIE
In short: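 Aggregation was driven by heparin (20 uM final) acting on recombinant tau […] bearing P301L in 100 mM sodium acetate pH 7; fibrils were detected with Thioflavin T.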
% is set by controls: 0 for no effect and ±100 for the full control effect; potency is the fitted concentration of half-maximal effect.

| Structure (SMILES) | activity, negative = inhibition | Potency |
| --- | --- | --- |
| CCOC(=O)CC1C(=O)NCCN1c1nc2c(C)cccn2c(=O)c1/C=C1\SC(=S)N(C(C)CC)C1=O (stereo not given) |  | 7.94 µM (active) |
| O=C(Nc1ccc(F)cc1)N1CCN(c2ccc(F)cc2)CC1 | -16.9% (inactive) |  |
| COc1cccc(C(=O)NCc2ccc3c(c2)CCN3C(=O)c2ccncc2)c1 | -1.82% (inactive) |  |
| CCC(C)(C)NC(=O)C1c2ccccc2Oc2ccccc21 | -0.856% (inactive) |  |
| Cc1ccc(Cl)cc1N(C)C(=O)C1CCCN(c2ncnc3onc(-c4ccc(F)cc4)c23)C1 (stereo not given) | -15.3% (inactive) |  |
| COc1ccc2c(c1)C(C)=CC(C)(C)N2C(=O)CNCc1ccc2c(c1)OCO2 | -5.39% (inactive) |  |
| NS(=O)(=O)c1ccc2nc(NC(=O)COc3ccccc3)sc2c1 | 1.18% (inactive) |  |
| CCCN1C(=O)C(O)(CC(=O)c2ccc(CC)cc2)c2cc(Br)ccc21 (stereo not given) | -7.54% (inactive) |  |
| C/C(=C\c1ccccc1)C1NC(=O)c2c(sc3c2CCCC3)N1 (stereo not given) |  | 3.55 µM (active) |
| OCCN1CCN(C(=S)c2ccc(-c3ccccc3)cc2)CC1 | -13.5% (inactive) |  |
| CN1/C(=C\C=C2\N=C(c3ccc(F)cc3)OC2=O)C(C)(C)c2ccccc21 |  | 28.2 µM (active) |
| COc1ccc(C)cc1NC(=O)C(=O)NCCc1sc(-c2cccc(C)c2)nc1C | -12.3% (inactive) |  |
| COc1cc(Cl)c(NC(=O)CC(C)S(=O)(=O)c2cc3c(cc2C)NC(=O)CO3)c(OC)c1 (stereo not given) | 2.57% (inactive) |  |
| CCOc1ccccc1N=C1NC(=O)CS1 | -1.39% (inactive) |  |
| O=C1c2ccccc2C2=Nc3ccccc3SC(c3ccccc3F)C12 (stereo not given) |  | 7.94 µM (active) |
| CCOc1cccc(/C=N/NC(=S)NCCN2CCOCC2)c1O | -6.58% (inactive) |  |
| CC(=O)c1ccc(NC(=O)c2nc(-c3ccc(C)cc3)n3c2CCCCC3)cc1 | -9.51% (inactive) |  |
| COc1ccc(NC(=O)CN2CCCN(Cc3ccccc3)S2(=O)=O)cc1 | 6.18% (inactive) |  |
| CCc1ccc(NC(=O)c2sc3nc4c(cc3c2N)CN(CC)CC4)cc1 |  | 10 µM (active) |
| CCCCCCC(=O)Nc1nc(C)c(-c2csc(Nc3cccc(OC)c3)n2)s1 |  | 7.94 µM (active) |
| CN(CC(=O)Nc1ccc(N2CCOCC2)cc1)CC(=O)Nc1ccccc1[N+](=O)[O-] | -7.06% (inactive) |  |
| CC(=O)N1CCCc2cc(S(=O)(=O)Nc3ccc(Cl)cc3F)ccc21 | -5.83% (inactive) |  |

| Structure (SMILES) | activity, negative = inhibition | Potency |
| --- | --- | --- |
| O=[N+]([O-])c1cc(Br)c(O)c(/C=N/Nc2nc3ccccc3s2)c1 |  | 4.47 µM (active) |
| COc1cc(CN(C(=O)c2ccccc2Br)c2ccccn2)cc(OC)c1OC | -13.1% (inactive) |  |
| CCCc1nn2c(=O)cc(COC(=O)c3ccc(NC(=O)C(C)Oc4ccccc4)cc3)nc2s1 (stereo not given) | -5.44% (inactive) |  |
| Cc1ccc2c(=O)c(C(=O)c3ccc(Cl)cc3)cn(CC(=O)NC3CCCCC3)c2n1 | -11.7% (inactive) |  |
| Cc1cccn2c(=O)c(/C=C3\SC(=S)N(CC(C)C)C3=O)c(NCCCOC(C)C)nc12 | -13.2% (inactive) |  |
| CCS(=O)(=O)N1CCC(n2c(C)nc3cccnc32)CC1 | -1.27% (inactive) |  |
| COc1cc(/C=N\Nc2ccc([N+](=O)[O-])cn2)ccc1OCC(=O)O |  | 12.6 µM (active) |
| Cc1ccc(Cl)cc1NC(=O)CCC(=O)N1CC(C)Sc2ccccc21 (stereo not given) | -16.2% (inactive) |  |
| O=C(CCS(=O)(=O)c1ccccc1)N(Cc1cccnc1)c1nc2c(F)cccc2s1 | -5.97% (inactive) |  |
| CCOc1cc(C(=O)Nc2nnc3n2CCS3)cc(OCC)c1OCC | 1.75% (inactive) |  |
| O=C(CCCN1C(=O)/C(=C\c2ccccc2)SC1=S)Nc1ccccc1O | -12.1% (inactive) |  |
| CC1CCN(c2ccc([N+](=O)[O-])cc2C(N)=O)CC1 | -10.4% (inactive) |  |
| O=C(Nc1ccccc1Cl)N1CCC(CN2CCCCC2)CC1 | 0.774% (inactive) |  |
| Cc1ccc(Cl)cc1NC(=O)NC1COc2ccccc2C1 (stereo not given) | 3.8% (inactive) |  |
| Cc1ccccc1Nc1c(-c2ccccc2)nc2ncccn12 | -8.46% (inactive) |  |
| Cc1cc(C(=O)COC(=O)C2CC2)c(C)n1-c1ccc(F)cc1 | -7.67% (inactive) |  |
| Cc1c(N=Nc2ccc(N(C)C)cc2)c(=O)n(-c2ccccc2)n1C |  | 15.8 µM (active) |
| COc1ccc(CCNc2ncnc3onc(-c4ccc(Cl)cc4)c23)c(OC)c1 | -0.33% (inactive) |  |
| Clc1ccc(CN2CCN(/N=C/c3cccnc3)CC2)cc1 | -5.56% (inactive) |  |
| Nc1ncc(S(=O)(=O)Nc2ccc(OC(F)(F)F)cc2)cn1 | -1.64% (inactive) |  |
| O=C1CSC2(C(=O)N(Cc3ccccc3)c3ccccc32)N1c1cccc(F)c1 (stereo not given) | 2.49% (inactive) |  |
| Cc1ccccc1CCNC(=O)C1CCN(c2nc3ccccc3nc2C(F)(F)F)CC1 | -0.629% (inactive) |  |

| Structure (SMILES) | activity, negative = inhibition | Potency |
| --- | --- | --- |
| CC(C)(C)c1nnc(NC(=O)C2c3ccccc3Oc3ccccc32)s1 |  | 22.4 µM (active) |
| Cc1c(C(=O)N2CCCC2)oc2c1-c1nn(CC(=O)NCc3ccc(OC(C)C)cc3)cc1CC2 | -16.8% (inactive) |  |
| COC(=O)C1=C(C)N(C(C)c2ccccc2)C(=O)/C1=C\c1ccco1 (stereo not given) |  | 22.4 µM (active) |
| Cc1c(C)n(Cc2ccc(Cl)cc2)c2ccc(C(=O)NCCc3ccc(S(N)(=O)=O)cc3)cc12 | -2.45% (inactive) |  |
| CCOc1ccccc1C(=O)Nc1ccc(S(=O)(=O)N2CCCCC2c2cccnc2)cc1 (stereo not given) | 8.63% (inactive) |  |
| Cc1nn(-c2ccc(N3CCCCC3)nn2)c(C)c1CCC(=O)NCc1ccccc1F | -4.06% (inactive) |  |
| CC(=O)Nc1ccc(S(=O)(=O)N2CCN(c3ccccc3)CC2)cc1 | -2.11% (inactive) |  |
| CCc1ccccc1NC(=O)CSc1nnc(-c2ccccc2)c(-c2ccccc2)n1 | -10.8% (inactive) |  |
| CN(Cc1ccccc1)c1ccc(-c2nc(-c3ccccc3)no2)cc1[N+](=O)[O-] | -1.66% (inactive) |  |
| Cc1ccc(-c2csc(NC(=O)c3cccs3)n2)cc1 | -12.4% (inactive) |  |
| Cc1cc(C)cc(NC(=O)Cn2nc(N3CCN(c4ccccc4)CC3)ccc2=O)c1 | -11.4% (inactive) |  |
| Cc1c(CCNC(=O)c2ccc(C(F)(F)F)cc2)sc2nc(-c3ccc(F)cc3)nn12 | 2.81% (inactive) |  |
| COc1ccc(N=Cc2c(O)[nH]c3ccccc23)cc1OC |  | 14.1 µM (active) |
| Cc1c(Cl)cccc1-c1ccc(CNCCCSc2nnnn2C)o1 | -6.19% (inactive) |  |
| CC(C)(C)c1ccc(C(=O)Nc2ccc3c(c2)CCCN3C(=O)c2cccs2)cc1 | -12.8% (inactive) |  |
| Cc1nonc1NC(=O)CSc1nc2ccccc2cc1C#N |  | 1.78 µM (active) |
| CC1CCC(NS(=O)(=O)c2ccc3c(c2)n(C)c(=O)c(=O)n3C)CC1 (stereo not given) | -10.1% (inactive) |  |
| COC(=O)C1=C(C)N(c2ccc(Br)cc2)C(=O)/C1=C\c1ccco1 | 3.15% (inactive) |  |
| Oc1ccc(N=Cc2c(O)ccc3ccccc23)cc1 |  | 12.6 µM (active) |
| Cc1cc(N/N=C/c2ccccc2F)c2ccccc2n1 | 0.109% (inactive) |  |
| CCOC(=O)c1c(NC(=S)NC(=O)c2ccco2)sc2c1CCCC2 | -18% (inactive) |  |
